Bioassay records deposited in PubChem BioAssay by Broad Institute.
aSyn UTR act = Activators via SNCA 5'UTR binding, MLPCN. 300,000 compounds, 7.1% hits. activity score, % (tested at 7.5 µM), hits read low. alpha-synuclein 5'UTR reporter, activators screen; in the data active = activity score below about -60%
* marks the source's active call; other numbers are inactive results. Not all results are given here.

SMILES	aSyn UTR act
CC(=O)O[C@@]12CO[C@@H]1C[C@H](O)[C@@]1(C)C(=O)[C@H](O)C3=C(C)[C@@H](OC(=O)[C@H](O)[C@@H](NC(=O)c4ccccc4)c4ccccc4)C[C@@](O)([C@@H](OC(=O)c4ccccc4)C12)C3(C)C (some centres undefined)	114.0
Cn1c(NN=O)nc2ccccc21	68.9
CCCCCn1c(=O)c(C(=O)Nc2ccccn2)c(O)c2ccccc21	65.4
CN(C)C(Cc1ccccc1)C(=O)c1c[nH]c2ccccc12 (centres undefined)	-64.4*
CC1(C)C[C@H]2C=C(C=O)[C@]3(C=O)C[C@]3(C)[C@H]2C1	116.9
COc1cccc(C2=NOC(C(=O)N3CCC4(CC3)OCCO4)C2)c1 (centres undefined)	-105.4*
CN(C)c1ccc2c(c1)N=C(c1ccco1)OP2(=S)N1CCOCC1 (centres undefined)	-129.7*
COc1cc2c(c(OC)c1OC)-c1ccc(O)cc1[C@@H](NC(C)=O)CC2	60.8
Nc1c2c(nc3sc4c(c13)CCCC4)CCCC2	-117.6*
CCOC(=O)c1ccc(NC(=O)C2C3C=CC(O3)C2C(=O)O)cc1 (centres undefined)	-76.8*
Cc1ccc(-c2cc(-c3ccccc3)cc(-c3ccccc3)[n+]2-c2ccccc2)cc1	84.5
CN1C(=O)C(=Cc2ccc(N3CCOCC3)o2)C(=O)N(C)C1=S	-65.1*
COc1cccc(OCc2cc(C(=O)N3C[C@H]4C[C@@H](C3)c3cccc(=O)n3C4)no2)c1	-173.8*
O=[N+]([O-])c1ccccc1CNCCc1ccc(F)cc1	-111.4*
CN1CCc2nc(SCC(=O)OC(C)(C)C)c(C#N)cc2C1	-280.8*
C[C@H]1CCC/C=C/C2C[C@H](O)CC2[C@H](O)/C=C/C(=O)O1 (some centres undefined)	100.0
CC(=O)O[C@@H]1/C=C/[C@](C)(O)C[C@@H](C)C/C=C/[C@H]2[C@H](O)C(C)=C(C)[C@H]3[C@H](Cc4ccccc4)NC(=O)[C@@]123	116.7
CC(C)(C)C(=O)c1cn(CC(=O)NCc2ccco2)c2ccccc12	-142.5*
CCCCCCn1c(=O)c(C(=O)Nc2c(C)n(C)n(-c3ccccc3)c2=O)c(O)c2ccccc21	-75.9*
Cc1cc(C)cc(N2C(=O)NC(=O)/C(=C\C=C\c3ccco3)C2=O)c1	-116.3*
O=c1[nH]c(=S)[nH]c(O)c1N=Nc1ccc(OC(F)F)cc1	-92.0*
C[C@]12C=CC(=O)C=C1C=C[C@@H]1C2CC[C@]2(C)C(=O)CCC12 (some centres undefined)	-119.6*
O=C1NC(=O)N(Cc2ccccc2)C(=O)/C1=C\C=C\c1ccco1	-222.0*
C/C=C(\C)C(=O)N[C@@H](c1ccccc1)[C@@H](O)C(=O)O[C@H]1C[C@@]2(O)[C@@H](OC(=O)c3ccccc3)C3[C@](C)(C(=O)[C@H](OC(C)=O)C(=C1C)C2(C)C)[C@H](O)C[C@H]1OC[C@@]31OC(C)=O (some centres undefined)	109.7
CC1=CC(=C2C(=O)NC(=S)NC2=O)C=C(C(F)(F)F)N1Cc1ccccc1	113.4
SMILES	aSyn UTR act
COc1ccc(O)c2c(=O)c3c(OC)cc4c(c3oc12)C1C=COC1O4 (centres undefined)	94.0
Cc1cc(C(=O)N=Nc2c(O)n(C)c3ccccc23)c(C)o1	-180.5*
COC(=O)C1CN(C#N)N(c2ccc(Cl)cc2)C12c1ccccc1-c1ccccc12 (centres undefined)	111.8
COc1ccc(/C=C/C2=CCN(C)CC2)cc1	-78.7*
CCCCN=C[C@]12CCC(O)CC1(O)CCC1[C@@H]2CC[C@]2(C)[C@H](C3C=CC(=O)O3)CCC12O (some centres undefined)	96.0
CN1CCN(c2ccc3c(c2)S(=O)(=O)c2ccccc2C3=O)CC1	-111.8*
CC(=O)c1ccc(OC(=O)N(C)c2ccccc2)cc1	-66.3*
O=C(c1cc(-c2ccccc2)on1)N1CCC2(CC1)OCCO2	-112.6*
CCC(C)/C=C(C)/C=C/C1=CC2=C(Cl)C(=O)C(C)(OC(C)=O)C(=O)C2=CO1 (centres undefined)	-96.3*
CN1C(=O)C(Cc2ccc(OCc3ccccc3)cc2)C(=O)N(C)C1=O	-105.1*
C=CCN1C(=O)NC(=O)/C(=C/C=C/c2ccccc2)C1=O	-69.5*
N=C1c2ccccc2CN1CC(=O)c1ccccc1	-186.1*
C=C1C[C@@H]2[C@H](CC[C@]3(C)C(=O)CC[C@@H]23)[C@@]2(C)C=CC(=O)C=C12	-141.4*
C[C@@H]1O[C@@H](O[C@H]2C[C@@H](O)[C@]3(CO)[C@H]4[C@H](O)C[C@]5(C)[C@@H](C6=CC(=O)OC6)CC[C@]5(O)[C@@H]4CC[C@]3(O)C2)[C@H](O)[C@H](O)[C@H]1O	114.2
O=C1NC(=O)N(Cc2ccc(F)cc2)C(=O)/C1=C\C=C\c1ccco1	-269.8*
O=C(C1CC(c2ccccc2O)=NO1)N1CCC2(CC1)OCCO2 (centres undefined)	-68.3*
O=c1c2ccccc2nc(/C=C/c2ccc([N+](=O)[O-])o2)n1-c1ccc(O)cc1	100.5
COC(=O)C(O)(c1ccc(NC(=S)NC(=O)c2ccccc2)cc1)C(F)(F)F (centres undefined)	-79.9*
C=C1[C@@H](C)[C@H]2[C@H](Cc3ccccc3)NC(=O)[C@]23OC(=O)/C=C/[C@H](O)CCC[C@@H](C)C/C=C/[C@H]3[C@@H]1O	108.9
CC/C=C/CC(=O)N[C@@H](c1ccccc1)[C@@H](O)C(=O)O[C@H]1C[C@@]2(O)[C@@H](OC(=O)c3ccccc3)C3[C@](C)(C(=O)[C@H](OC(C)=O)C(=C1C)C2(C)C)[C@@H](O)C[C@H]1OC[C@@]31OC(C)=O (some centres undefined)	77.4
Cc1ccc(-c2nn(Cc3ccccc3)cc2C=O)cc1	-138.0*
COc1ccc2nc(NC3=NCCN3)sc2c1	-209.1*
CCC(=O)N1CC(=O)Nc2ccc(Br)cc2C1c1ccccc1 (centres undefined)	-70.5*
c1ccc2sc(NC3=NCCN3)nc2c1	-103.3*
CCN(CC)C(=O)c1ccc(NC(=O)Nc2ccccc2F)cc1	59.4
SMILES	aSyn UTR act
O=c1[nH]c(=S)[nH]c(O)c1N=Nc1ccc2c(c1)OCO2	-73.9*
CCC(=NC(C)c1ccccc1)c1c(O)[nH]c(=O)[nH]c1=O (centres undefined)	56.8
Cc1ccc2cc3cc(C(=O)N4CCC5(CC4)OCCO5)oc3nc2c1	-69.0*
CN(C)c1ccc(/C=C/C=C2/C(=O)NC(=O)N(c3ccccc3)C2=O)cc1	-96.5*
Cc1nn(CC(C)C)c(Cl)c1C(=O)NC1CCC(C)CC1 (centres undefined)	-123.5*
Cc1ccc(N2C(=O)NC(=O)/C(=C/C=C/c3ccco3)C2=O)cc1	-76.4*
Cc1cccc(N2C(=O)NC(=O)/C(=C\C=C\c3ccco3)C2=O)c1	-130.6*
COc1ccc(C[C@H]2NC[C@H](O)[C@H]2OC(C)=O)cc1	112.3
CC(C)(C)c1ccc(C(=O)C2CCCN(C3CCC3)C2)cc1 (centres undefined)	-72.2*
CCN1C(=O)C(=C2C=C(C)OC(C)=C2)C(=O)N(CC)C1=S	-74.6*
O=C1Nc2ccccc2/C1=C/c1nc2ccccc2c(=O)n1-c1ccc(O)cc1	-76.7*
C[C@H]1C[C@@H](C)C(=O)[C@@H]([C@H](O)CC2CC(=O)NC(=O)C2)C1	96.7
O=Cc1cn(Cc2ccc([N+](=O)[O-])cc2)c2ccccc12	72.5
CN(C)C(=O)Oc1ccc2c(c1)O/C(=C\c1cccc(Cl)c1)C2=O	-72.4*
COc1ccc(-c2cc(=NCC(=O)O)c3ccccc3o2)cc1	-128.1*
CCn1nc(-c2ccccc2)nc2c(=O)n(C)c(=O)nc1-2	-84.0*
O=C1C(=O)c2ccccc2-c2ccccc21	118.9
